# In PubChem BioAssay AID1851 (National Center for Advancing Translational Sciences (NCATS), 2009):
# Out of some 16,000 compounds screened, about 5,700 (36%) were called active. Not shown: some 24% with an inconclusive outcome. The call rests on the fitted dose curve; in most records, active means well fitted curve in the direction sought with a large enough effect; inconclusive means small, poorly fitted or top-dose-only effect, or effect the other way; inactive means no such curve, though single readings can be large or run the other way. The list shows a part of the results. Square brackets hold non-standard residues; d marks the D form. Peptide text beside a SMILES is read from it. Ac5c = NC1(C(=O)O)CCCC1
# Target: Cytochrome P450 1A2 (Homo sapiens) (UniProt P05177)
# Assay: Cytochrome panel assay with activity outcomes
# Conditions: recombinant CYP, pro-luciferin dealkylation, luminescence, p450-cyp1a2; series mostly up to 57.1 µM
# On the % scale 0 is the no-effect control and ±100 the full control effect.
# Cytochrome P450 1A2 (Homo sapiens), sequence (P05177 whole entry, looked up): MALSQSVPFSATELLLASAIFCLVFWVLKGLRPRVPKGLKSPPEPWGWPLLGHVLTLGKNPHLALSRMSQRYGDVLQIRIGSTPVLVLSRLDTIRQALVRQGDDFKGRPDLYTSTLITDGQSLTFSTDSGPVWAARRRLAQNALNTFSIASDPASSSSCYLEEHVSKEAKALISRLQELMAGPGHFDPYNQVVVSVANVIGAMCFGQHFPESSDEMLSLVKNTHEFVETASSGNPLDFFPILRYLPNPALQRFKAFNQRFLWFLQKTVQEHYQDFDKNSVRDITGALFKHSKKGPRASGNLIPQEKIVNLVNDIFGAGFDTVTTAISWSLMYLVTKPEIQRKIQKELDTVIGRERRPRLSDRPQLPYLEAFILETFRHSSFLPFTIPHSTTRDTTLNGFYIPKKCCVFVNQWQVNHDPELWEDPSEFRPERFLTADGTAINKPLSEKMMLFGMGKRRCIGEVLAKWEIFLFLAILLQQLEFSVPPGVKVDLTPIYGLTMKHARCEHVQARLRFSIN
Compound,AC50,"activity, negative = inhibition"
COc1ccc(NC(=O)C2c3cc(OC)c(OC)cc3C(=O)N(C)C2c2cccnc2)cc1OC (stereo unspecified),inactive,
CO[C@H]1COC(=O)C/C=C\[C@@H](C)COC(=O)[C@H]2CCCN2C(=O)C/C=C\[C@H]1C,,4.01% [at 11.4 µM] (inactive)
C/C(CC(=O)NCc1ccco1)=N\NC(=O)Cc1ccccc1,inactive,
CSc1nc2ccccc2cc1/C=C(\C#N)c1cccc(C)c1,3.55 µM (active),
O=[N+]([O-])c1ccc([C@@H](Nc2ccccc2)c2ccc3cccnc3c2O)cc1,,-21.3% [at 2.29 µM] (inactive)
NCc1nnn(Cc2ccccc2)c1N,,2.27% [at 11.4 µM] (inactive)
Nc1cc(N)nc(SCC(=O)c2ccccc2)n1,inactive,
NS(=O)(=O)c1ccc(N=Nc2ccc(O)c(C(=O)O)c2)cc1,,-20.9% [at 11.4 µM] (inactive)
CC(C)CNc1nc(N)[nH]c(=O)c1NC=O,,-20.7% [at 11.4 µM] (inactive)
O=C(Nc1cccc(F)c1)N1CC2(CCN(C(=O)c3cnccn3)CC2)C1,inactive,
Cc1ncc(CSC(=N)N)n1Cc1ccccc1,,-2.06% [at 11.4 µM] (inactive)
CCOC(=O)c1sc(NC(C)=O)nc1-c1ccccc1,2.82 µM (active),
O=c1c2ccccc2nnn1CSc1nnc(COc2ccc(Cl)cc2)n1Cc1ccco1,3.16 µM (active),
COc1ccc(-c2ccc(C(=S)N3CCN(C(C)=O)CC3)o2)cc1,2.24 µM (active),
O=C(O)[C@@H]1Cc2c([nH]c3ccccc23)[C@@H](CCCCO)N1,,-9.61% [at 2.29 µM] (inactive)
Cc1ccc(NC(=O)c2sccc2SCc2cccc(C(F)(F)F)c2)cc1,2.82 µM (active),
O=C(c1cn(-c2ccccc2)nc1-c1cccs1)N1CCOCC1,15.8 µM (active),
COc1cccc(-c2[nH]nc3c2C(c2ccsc2)C(C#N)=C(N)O3)c1 (stereo unspecified),1.12 µM (active),
CC1(C)C(=O)NC2=C1C(=O)C(=O)c1ccccc12,3.16 µM (active),
Clc1ccccc1-c1nc(N/N=C/c2cccnc2)c2ccccc2n1,0.141 µM (active),
CCNc1ncc2nc(C)c(=O)n(C)c2n1,5.01 µM (active),
C/C(Cl)=C\Cn1c(N2CCCC2)nc2c1c(=O)[nH]c(=O)n2C,14.1 µM (active),
Nc1nc(Br)c2c(F)cccc2c1-c1ccc(Cl)cc1,3.55 µM (active),
Cc1ccc2c(c1)N(CC(=O)NC1CCCc3ccccc31)C(=O)CO2 (stereo unspecified),inactive,
O=C(c1cnccn1)N1CCC2(CCCN(c3ccccn3)C2)CC1,inactive,
COC(=O)C1=C(N)Oc2cc(C)n(CC3CCCO3)c(=O)c2C1c1ccccc1OC (stereo unspecified),inactive,

Compound,AC50,"activity, negative = inhibition"
CCNc1ncc2nc(CCc3ccccc3)c(=O)n(CCOC)c2n1,2 µM (active),
C[C@@H](c1ccccc1)N1C(=O)[C@@H]2[C@H]3C(=CC[C@H]2C1=O)C(=O)[C@H]1O[C@H]1[C@H]3O,,-2.35% [at 11.4 µM] (inactive)
COC(=O)N1CCC2(CC1)CN(C(=O)Nc1ccccc1)C2,inactive,
COc1ccc(C(C(=O)NC2CCCCC2)N2CCC3(CC2)OCCO3)cc1 (stereo unspecified),inactive,
Cc1ccc(C(=O)NNC(=O)C2CCCN(c3ncccn3)C2)cc1 (stereo unspecified),inactive,
Cc1ccccc1-c1nc(NCc2cccnc2)c2ccccc2n1,0.501 µM (active),
O=C(NCCCN1CCCC1=O)c1ccc(CNS(=O)(=O)c2ccc(F)cc2)cc1,inactive,
COC(=O)N1CCC2(CCN(Cc3nccs3)CC2)CC1,inactive,
CNc1cc(-c2c(C)noc2C)ncn1,5.01 µM (active),
O=c1c2c(-c3cccs3)csc2ncn1-c1ccc(Br)cc1,0.794 µM (active),
Cc1cccc(C(=O)NNC(=O)C2CCCO2)c1 (stereo unspecified),inactive,
Cc1ccccc1N1CCN(S(=O)(=O)C[C@@]23CC[C@H](C[C@H]2NC(=O)[C@@H](N)CCS(C)(=O)=O)C3(C)C)CC1,inactive,
O=C(NN=C1C2CC3CC(C2)CC1C3)c1ccncc1,inactive,
CN(C)Cc1cc(Cl)c(O)c(CN(C)C)c1,,-10.7% [at 11.4 µM] (inactive)
NNC(=O)CNc1cccc(Br)c1,0.501 µM (active),
N#Cc1ccccc1-c1ccc2ncnc(NCCN3CCOCC3)c2c1,10 µM (active),
CCOc1ccccc1-n1nnnc1SCC(=O)Nc1cc(C)on1,,-7% [at 11.4 µM] (inactive)
COc1cc(C(=O)NC(=S)Nc2ccc(Cl)c(C(=O)O)c2)cc(OC)c1OC,inactive,
O=C1N=C(N2CCOCC2)S/C1=C\C=C/c1ccccc1,14.1 µM (active),
Cc1cc(C)n2nc(SCC(=O)N/N=C/c3ccccc3F)nc2n1,15.8 µM (active),
CC1(C)O[C@H]2O[C@@H]([C@H](O)CON3C(=O)c4ccccc4C3=O)[C@H](O)[C@H]2O1,,-10.7% [at 11.4 µM] (inactive)
O=C1C2=CC[C@@H]3C(=O)N(c4ccc(F)cc4F)C(=O)[C@H]3[C@H]2[C@H](O)[C@H]2O[C@H]12,,-3.38% [at 11.4 µM] (inactive)
CCN1CCCC1CNC(=O)C(=O)Nc1ccccc1OC (stereo unspecified),inactive,
Cc1cccc(CNc2ccnc(-c3cccc(C#N)c3)n2)c1,0.398 µM (active),
CCNc1ncc2nc(-c3ccccc3)c(=O)n(CCC#N)c2n1,3.16 µM (active),
Cc1ccc(NC(=S)N2CCN(C3CCCCC3)CC2)cc1,inactive,

Compound,AC50,"activity, negative = inhibition"
COc1ccc(CNc2ncncc2-c2ccc3c(c2)OCO3)c(OC)c1,0.501 µM (active),
CC(C)C[C@H]1C(=O)N2CCC[C@@H]2[C@]2(O)O[C@](NC(=O)[C@H]3C=C4c5cccc6[nH]c(Br)c(c56)C[C@H]4N(C)C3)(C(C)C)C(=O)N12,inactive,
CCN1CCCC1CNC(=O)C1c2cc(OC)c(OC)cc2C(=O)N(C)C1c1cccnc1 (stereo unspecified),inactive,
COc1cc(OC)c(OC)cc1C=NCC1(c2ccccc2)CCCC1,8.91 µM (active),
CCCCN(Cc1ccccc1)C(=O)c1cnc2n(c1=O)CCS2,inactive,
Cc1ccc(C(C(=O)NCc2ccco2)N(C(=O)CNC(=O)c2cccs2)c2ccc(C)cc2)cc1 (stereo unspecified),inactive,
Cc1ncc(N=Nc2ccccc2Cl)c(-c2ccccc2)n1,0.631 µM (active),
CCn1nc(C)c(NC(=O)/C=C/c2cnn(C)c2C)c1C,inactive,
O=c1c(-c2cccs2)nc2cncnc2n1-c1ccccc1,12.6 µM (active),
CC(=O)NNc1nc2ccccc2s1,11.2 µM (active),
COc1cccc(Cn2c(=O)c(CCc3ccccc3)nc3cnc(N(C)C)nc32)c1,15.8 µM (active),
COc1cccc(-c2cc(C(=O)N/N=C/c3ccc(OC)c(COC(C)=O)c3)c3ccccc3n2)c1,inactive,
C=Cc1c(C)c2cc3nc(cc4[nH]c(cc5nc(cc1[nH]2)C(C)=C5CCC(=O)O)c(CCC(=O)OC)c4C)[C@@]1(C)C3=CC=C(C(=O)OC)[C@H]1C(=O)OC (tested in a mixture with another compound),3.98 µM (active),
Nc1c2c(nc3ccccc13)CCC[C@H]2O,10 µM (active),
CCn1c(=O)[nH]c2ccccc2c1=O,1.78 µM (active),
O=c1ncn(-c2ccccc2F)c2ncccc12,inactive,
N/C(=N\OC(=O)Cc1ccc(Cl)cc1)c1cccnc1,11.2 µM (active),
OC[C@@H]1O[C@@H](O)[C@H](N=Cc2ccc3c(c2)OCO3)[C@@H](O)[C@@H]1O,,-24.4% [at 2.29 µM] (inactive)
Cc1ccc(OCCNC(=O)c2cncc(Br)c2)cc1C,14.1 µM (active),
Cc1ccc(-n2c(SCc3ccc([N+](=O)[O-])cc3)nc3ccccc3c2=O)cc1,inactive,
O=[N+]([O-])c1ccc2nc(-c3ccccc3)n(OCc3ccc(Cl)cc3)c2c1,2.24 µM (active),
CCC(=O)N(Cc1ccco1)c1nc(-c2ccccc2)cs1,1.26 µM (active),
CCCn1nc(Oc2nc(NCC)nc(NC(C)C)n2)ccc1=O,inactive,
C[C@@H](CCc1ccccc1)NC[C@H](O)c1ccc(O)c(C(N)=O)c1,inactive,
Cn1cccc1C(=O)N1CCC2(CC1)CN(c1ccccn1)C2,inactive,
COc1ccc(CONS(=O)(=O)c2ccc(NC(C)=O)cc2)cc1Cl,14.1 µM (active),

Compound,AC50,"activity, negative = inhibition"
Cc1cc(Oc2ccccc2)nc(NCc2ccccc2)n1,12.6 µM (active),
COCCNc1ccnc(-c2cccc(NS(C)(=O)=O)c2)n1,2 µM (active),
O=C(O)Cc1ccc(NC(=O)C2CCCCC2C(=O)O)cc1 (stereo unspecified),inactive,
O=C1[C@H]2[C@H]3[C@H](O)[C@H](O)C/C(=N/OCc4ccccc4)[C@H]3CC[C@@H]2C(=O)N1Cc1ccc2c(c1)OCO2,,-4.06% [at 11.4 µM] (inactive)
CCC(C)NCc1ccc(C(=O)OC)o1 (stereo unspecified),inactive,
CC1CCN(C(=O)c2ccc(COc3ccccc3Cl)o2)CC1,3.16 µM (active),
CCNc1ncc2nc(-c3cc(F)cc(F)c3)c(=O)n(Cc3cccs3)c2n1,5.01 µM (active),
CCOC(=O)c1[nH]c(COC(=O)CCOc2ccccc2OC)c(C(=O)OCC)c1C,8.91 µM (active),
CCOC(=O)c1[nH]c2ccc(Cl)cc2c1-c1ccccc1,0.398 µM (active),
COc1ccc(S(=O)(=O)Nc2ccc(F)cc2)c(C)c1C,14.1 µM (active),
CC(=O)N1CCC2(CCCN(c3ncccn3)C2)CC1,inactive,
CC1=CC(C)(C)NC(=S)N1c1cccc(C)c1,inactive,
CCCC(=O)Nc1cccc(Oc2nc(C)cc(C)c2C#N)c1,5.01 µM (active),
Cn1c(=O)c(C(=O)CN2CCOCC2)c(N)n(Cc2ccccc2)c1=O,inactive,
CCN=C(Nc1cccc(F)c1)SC1CC(=O)N(c2ccc(OC)cc2)C1=O (stereo unspecified),6.31 µM (active),
COc1ccc(NC(=O)C2CCN(C(=O)c3cccs3)CC2)c(OC)c1,inactive,
CN(C)CCOC(=O)C1(c2ccccc2)CCOCC1,inactive,
Cc1cc(C)nc(NC(=O)c2cccc([N+](=O)[O-])c2C)n1,inactive,
C[N+]1(CCOc2ccc([N+](=O)[O-])cc2)CCOCC1,inactive,
CC(C)(C)C(=O)NC(c1ccc(Cl)cc1)[C@]1(C)C[C@H]1C1CCCCC1 (stereo partly specified),inactive,
Cc1ccc(OC(=O)c2cccc(C(=O)Oc3ccc(C)cc3)n2)cc1,inactive,
CN(C)Cc1ccc(-c2cc3onc(-c4ccccc4)c3c(=O)n2C)cc1,,-13.3% [at 11.4 µM] (inactive)
NCC(=O)NC1(C(=O)O)CCCC1 (H-Gly-[Ac5c]-OH),,-5.18% [at 11.4 µM] (inactive)
